# Most compounds without a hit are left out; they make up all but 7.1% or so of the library.
# PINK1 modulator – A Quantitative High throughput Screen to Identify Chemical Modulators of PINK1 Expression; PINK1 immunofluorescence, high-content cytometry, 24 h; Potency, µM (titrated, usually from 76.6 µM), most hits filed as activators; 410,000 tested, 0.2% active; active = well fitted activation curve with a large enough effect; inconclusive = small, poorly fitted or top-dose-only effect; cell line not stated here; note: nearly all actives have a fitted effect of over 65% in size
#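 Measures PINK1 amount and localization on or inside mitochondria by immunofluorescence. Stable cells get compounds at 5 concentrations for 24 hours before fixation and staining; CCCP controls included.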
# S2 tox – Viability Counterscreen for Primary qHTS for Inhibitors of ATXN expression; S2 cells (HEK-293 line with an ATXN2-luciferase reporter) viability, CellTiter-Fluor protease fluorescence, 24 h; Potency, µM (titrated, usually from 56.7 µM), usual class: cytotoxic; 400,000 tested, 0.49% active; AID 651635, 2014; note: nearly all actives have a fitted effect of over 40% in size
# ATXN2 expr inh – Primary qHTS for Inhibitors of ATXN expression | AID 1745845, 2022 | 360,000 tested, 0.72% active | Potency, µM (titrated, usually from 57 µM), actives largely listed as inhibitors | HEK-293 ATXN2-luciferase reporter, luminescence, 24 h; note: nearly all actives have a fitted effect of over 55% in size
#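 qHTS (up to 57 uM final) was run with 24 h compound exposure of reporter cells at 37 °C. Each well was multiplexed: SteadyGlo luminescence measured ATXN2-luciferase expression after a fluorogenic Gly-Phe-AFC viability readout (25 uM final).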
# IL1B secr inh – qHTS for Inhibitors of Inflammasome Signaling: IL-1-beta AlphaLISA Primary Screen | 360,000 tested, 4.7% active | activity change, % at 57.5 µM | THP-1 LPS/ATP IL-1B secretion, AlphaLISA, 16 h; hits give low values; in the data active = activity change below about -50%; inconclusive = mostly about -30% to -49%
#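 Secreted IL-1B measured by AlphaLISA bead assay after 16 h compound exposure of THP-1 cells; compounds (final up to 57.5 uM) added 1 h before LPS (250 ng/mL) and ATP (1.25 mM) stimulation; lower signal means less secretion.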
# SW480 rereplic – A quantitative high throughput screen for small molecules that induce DNA re-replication in SW480 colon adenocarcinoma cells | SW480 DNA re-replication, Hoechst DNA content imaging, 48 h | Potency, µM (titrated, usually from 46.1 µM), hits mostly activators | 340,000 tested, 1.8% active | AID 624297, 2012; note: nearly all actives have a fitted effect of over 55% in size
#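 Readout is total intensity of Hoechst-stained nuclei, excited at 405 nm and collected at 500-530 nm. Compound treatment lasted 48 hr at 37 C in 5% CO2 before staining.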
# MCF10A rerep – A quantitative high throughput screen for small molecules that induce DNA re-replication in MCF 10a normal breast cells | Potency, µM (series often up to 46.1 µM), usual class: activators | 350,000 tested, 2.9% active | MCF 10A DNA re-replication, Hoechst nuclear intensity, 48 h | AID 624296, 2012; note: nearly all actives have a fitted effect of over 50% in size
# Numbers stand for hits; n = inactive; u = inconclusive; x = no result given; [ ] = remark or other dose. Unless noted, calls come from the whole dose curve; as a rule, active = well fitted curve in the direction sought with a large enough effect; inconclusive = small, poorly fitted or top-dose-only effect, or another doubt; inactive = no such curve, though single readings can be large; an effect the other way counts as inactive or inconclusive.
SMILES,PINK1 modulator,S2 tox,ATXN2 expr inh,IL1B secr inh,SW480 rereplic,MCF10A rerep
COc1ccc(-c2cc(C(F)F)n3ncc(C(=O)N4CCN5CCCC5C4)c3n2)cc1 (configuration not stated),n,n,n,-65,n,n
Cc1n[nH]c(C)c1N1C(=O)c2cccc3c(N4CCCCCC4)ccc(c23)C1=O,n,n,n,n,n,u
CCOC(=O)n1c(=O)n(Cc2ccc(Cl)cc2Cl)c2ccccc21,n,n,n,n,n,u
COc1cc(Cn2c(N)c(C#N)c3nc4ccccc4nc32)cc(OC)c1,n,x,n,n,8.2µM,4.6µM
OC(COCC(F)(F)C(F)(F)C(F)(F)C(F)F)Cn1c2ccc(Cl)cc2c2cc(Cl)ccc21 (configuration not stated),n,u,u,-97,u,n
COc1cc(OC)c(NC(=O)C(CC(C)C)N2Cc3ccccc3C2=O)cc1Cl (configuration not stated),n,x,x,x,x,x
COc1ccc(OCCn2c(CCNC(=O)C3CCCCC3)nc3ccccc32)cc1,n,x,x,x,x,x
CC(C)Oc1ccc(C(=O)NCC2Cc3cc(Cl)cc(-c4ncccn4)c3O2)cc1 (configuration not stated),n,n,x,x,x,x
O=S(=O)(/C=C/c1ccccc1)Oc1ccccc1,n,n,n,-88.9,u,u
Cc1occc1-c1nnc(SCC(=O)Nc2nc(-c3ccccc3)cs2)o1,10µM,n,n,n,u,18µM
COc1ccccc1Oc1nc2c(C)cccn2c(=O)c1/C=C(\C#N)c1nc2ccccc2[nH]1,25.1µM,n,n,x,x,x
Cc1ccc(NC(=O)c2cc(S(=O)(=O)N3CCc4ccccc43)cn2C)c(Cl)c1,n,x,x,x,x,x
CCOC(=O)N1CCN(CC(=O)Nc2c(C(=O)OC)[nH]c3ccccc23)CC1,x,n,n,n,n,5.8µM
Cc1nnc(NCC=Cc2ccccc2)s1,n,n,n,n,x,x
CN(C(=O)c1cccc(NC(=O)Cc2ccc(NC(=O)C3CCCN(C(=O)C4CC4)C3)cc2)c1)C1CCCCC1 (configuration not stated),n,n,n,n,2.59µM,n
CCOc1ccc2nc(N3CCCC(C(=O)Nc4ccccc4CC)C3)sc2c1 (configuration not stated),n,x,x,x,x,x
Cc1ccc(CCNC(=O)CCSCc2ccccc2Cl)cc1,n,x,x,x,x,x
O=c1[nH]c(NCc2ccco2)nnc1Cc1ccccc1Cl,n,n,n,n,7.3µM,u
CC[n+]1c(/C=C/Nc2ccccc2)sc2ccccc21,n,n,n,-102,u,n
Cc1cccc(NC(=O)CSc2nc3n[nH]c(C)c3c(=N)n2-c2cccc(Cl)c2)c1,n,x,x,x,x,x
Cc1sc2ncnc(N3CCN(CCOc4ccc(Cl)cc4)CC3)c2c1C,n,n,u,-58,u,18µM
Fc1cccc(Cl)c1CSc1nnc(-c2ccncc2)o1,n,n,n,n,n,n
CCc1cccc(CC)c1NC(=O)C(Cc1ccccc1)NS(=O)(=O)c1cccc2nsnc12 (configuration not stated),n,n,n,x,x,x
Cc1nc(N2CCCCC2)sc1C(=O)c1ccc(SCCO)c([N+](=O)[O-])c1,n,n,n,-54,n,u
COc1ccc(OC)c(C2CC(c3c(-c4ccccc4)c4cc(Cl)ccc4[nH]c3=O)=NN2S(C)(=O)=O)c1 (configuration not stated),n,n,n,n,u,7.31µM
SMILES,PINK1 modulator,S2 tox,ATXN2 expr inh,IL1B secr inh,SW480 rereplic,MCF10A rerep
CSc1cccc(NC(=O)c2ccc(CN3CCc4ccccc4C3)cc2)c1,n,n,u,-88,u,u
Cc1ccc2[nH]c(=O)c3cc(C(=O)N(C)C4CCCCC4)sc3c2c1,n,n,n,x,n,n
COc1ccc(C(=O)Nc2nc(CC(=O)NCCc3cccc(OC)c3)cs2)cc1,n,n,n,u,n,n
COC(=O)c1oc2ccc(Br)cc2c1NC(=O)CN1CCN(C)CC1,n,n,n,-53,n,n
Cc1ccc(S(=O)(=O)CCN2CCC(n3cccc3)CC2)cc1,n,n,n,-59,n,n
CC(C)c1ccc(CC(=O)N2CCC2(C)C(=O)NCC(C)(C)C)cc1 (configuration not stated),n,n,n,-74.5,x,x
COc1ccc(-c2nc(CN3CCN(c4cc(C)nc(C)c4)CC3)c(C)o2)c2ccccc12,n,u,11µM,-105,u,16µM
Cc1ccc(C(=O)N(c2ccc(C)cc2)S(=O)(=O)c2ccc(Cl)cc2)cc1,n,u,u,x,x,x
COCCCn1c(SCC(=O)NCc2ccccc2)nc2c(sc3ccccc32)c1=O,n,n,n,x,x,x
CO[C@H]1[C@H](NC(=O)c2ccco2)c2ccccc2C12CCN(Cc1cccn1-c1ccccn1)CC2,n,n,x,x,x,x
O=C(N/N=C/c1ccccc1O)c1cccc(C(F)(F)F)c1,n,u,3.16µM,n,u,u
COc1cc(C#Cc2c(-c3cncn3C)n(C)c3ccc(-c4cc(OC)c(OC)c(OC)c4)cc23)cc(OC)c1,n,n,u,-76,u,n
ClC(Cl)c1nnc(-c2ccccc2)c(-c2c[nH]c3ccccc23)n1,n,n,n,n,n,25.9µM
Nc1nc(NCCO)nc(NC2CCCCC2)c1[N+](=O)[O-],n,n,n,u,u,25.9µM
O=C(CSc1nc2c([nH]c3ccccc32)c(=O)n1-c1ccccc1F)Nc1cccc(Cl)c1,n,x,x,x,x,x
O=C(O)CC(CC(=O)O)c1ccc2c(c1)OCO2,n,x,x,x,x,x
O=C(Cn1ncc(Cl)c(Cl)c1=O)NC(=O)NC1CCCCC1,n,30µM,u,-103,13µM,8.2µM
Cc1ccccc1OCC(=O)Nc1ccccc1OCc1cc(=O)n2ccccc2n1,n,x,x,x,x,x
Cc1ccc2[nH]c(=O)c(CN(CCCN(C)C)C(=O)Nc3ccc(Cl)cc3)cc2c1,n,u,u,-54,u,n
O=C(N/N=C/c1ccc([N+](=O)[O-])s1)c1ccccc1,n,n,u,u,n,n
CCC1(C)N=C(c2ccc3c(c2)OCO3)CC(c2ccccc2O)N1 (configuration not stated),n,n,n,n,14.6µM,7.31µM
COc1ccc(NC(=S)NNC(=O)c2nnn(-c3ccccc3)c2C)cc1,n,n,n,n,4.11µM,n
CCN1CCN(c2ccc(S(=O)(=O)N3CCCCC3)cc2NC(=O)c2cccc(Cl)c2)CC1,n,n,n,u,n,n
CSc1ccc(CN(C)C(=O)c2ccc(S(=O)(=O)Nc3ccccc3)cc2)cc1,n,n,n,-50.0,n,n
c1ccc2c(C[C@@H]3CNCCN3CC3CCCCC3)cccc2c1,n,u,u,-58,n,u
CC(C(=O)Nc1ccccc1-c1ccccc1)N1CCN(Cc2ccccc2)CC1 (configuration not stated),n,n,n,-54,n,n
COc1cccc2c1C(=O)c1c(O)c3c(c(O)c1C2=O)CC(O)(C(=O)CO)CC3OC1CC(N(C)C)C(O)C(C)O1 (configuration not stated),n,x,u,-100,n,n
CNC(=S)N(CCc1c(C)[nH]c2ccc(Cl)cc12)Cc1cc(OC)c(OC)c(OC)c1,n,u,u,u,25.9µM,u
CCNS(=O)(=O)c1ccc2c(c1)NCC2,n,n,n,n,5.8µM,n
